Laboratory results from PubChem BioAssay (Tox21).
Inconclusive results are not listed. Entries that show only a call come without a potency. Active and inactive are the calls of the source. Calls follow the shape of the dose curve; as a rule, active = well fitted cell-killing curve with a large enough effect in the repeat runs (not every such curve was filed as active); inconclusive = weak or mixed curves, or effect the other way; inactive = no such curve, though single readings can be large or run the other way.
Potency is read from the fitted curve at half-maximal effect.

Test: qHTS assay to identify small molecule antagonists of the farnesoid-X-receptor (FXR) signaling pathway - cell viability counter screen (AID 743221); also: nearly all actives have a fitted effect of over 50% in size
Conditions: FXR-bla HEK293T viability, CellTiter-Glo luminescence, 16 h; series mostly up to 62.6 µM; activity change, negative = cytotoxicity: at the top concentration
Source text: National Center for Advancing Translational Sciences [NCATS]
NIH Chemical Genomics Center [NCGC]
U.S. Environmental Protection Agency [EPA]
National Institutes of Environmental Health Sciences [NIEHS]
National Toxicology Program [NTP]
U.S. Food and Drug Administration [FDA]
The farnesoid-X-receptor (FXR), a nuclear hormone receptor, is highly expressed in liver, intestine, kidney and adrenal cortex. Natural ligands of FXR are the bile acids (Cholic acid, Chenodeoxy cholic acid etc). FXR is an important regulator of diverse metabolic pathways, including the bile acid homeostasis, lipid and glucose metabolisms. FXR regulates the expression of target genes by binding either as a monomer or as a heterodimer with the retinoid X receptor (RXR). Numerous studies have reported that FXR exerts protective function during cholestasis, diabetes, liver regeneration, and cancer. To identify compounds that inhibit FXR signaling, GeneBLAzer FXR-UAS-bla HEK 293T cell line (Invitrogen, Carlsbad, CA) containing a beta-lactamase reporter gene under the control of a UAS response element was used to screen the Tox21 10K compound library. The cytotoxicity of the Tox21 compound library against the FXR-bla cell line was tested in parallel by measuring the cell viability using CellTiter-Glo assay in the same wells.
Tox21 Assay Protocol Summary:
FXR-bla cells were dispensed at 5000 cells/5uL/well in 1536-well black wall/clear bottom plates using a Multidrop Combi (Thermo Fisher Scientific, Waltham, MA) dispenser. After the assay plates were incubated at 37 C and 5% CO2 for 5 h, 23 nL of compounds dissolved in DMSO, positive controls or DMSO only was transferred to the assay plate by a Pintool station (Kalypsys, San Diego, CA), followed by addition of 1 uL Chenodeoxycholic acid (50 uM, final concentration in the wells). The assay plates were incubated at 37C for 16 h. After 1 uL of LiveBLAzerTM B/G FRET substrate was added using a Bioraptr Flying Reagent Dispenser (FRD) workstation (Beckman Coulter, Indianapolis, IN), the plates were incubated at room temperature for 2 h, and fluorescence intensity was measured by an Envision plate reader (PerkinElmer, Shelton, CT). For cell viability readout that measures cytotoxicity, 4uL/well of CellTiter-Glo reagent was added into the assay plates using a Bioraptr FRD. After 30 min incubation at room temperature, the luminescence intensity in the plates was measured using a ViewLux plate reader (PerkinElmer).
In the case of `c1ccc2sc(SSN3CCOCC3)nc2c1`, the Potency is reported as “inactive”. In the case of `COc1cc([C@@H]2c3cc4c(cc3[C@H](O)[C@H]3COC(=O)[C@H]23)OCO4)cc(OC)c1OC`, the Potency is reported as “inactive”. For `O=S(=O)(O)c1ccc(O)cc1`, the Potency was “inactive”. With `Nc1ncnc2nc[nH]c12` the Potency was “inactive”. In the case of `O=C=Nc1ccc(Cc2ccc(N=C=O)cc2)cc1`, the Potency is reported as “inactive”. With `Nc1ccc(Nc2ccccc2)cc1` the Potency was “inactive”. For `CCCCC(CC)COP(=O)(OCC(CC)CCCC)OCC(CC)CCCC` (stereo not given), the Potency was “inactive”. With `CCCC(=O)O` the Potency was “inactive”. With `Cc1ccc(C)c(O)c1C` the Potency was “inactive”. For `COC(=O)Nc1nc2ccc(S(=O)c3ccccc3)cc2[nH]1` (stereo not given), the Potency was “inactive”. With `CCOCCOCCO` the Potency was “inactive”. For `CC(C)=CCCC(C)CCO` (stereo not given), the “activity change, negative = cytotoxicity” value was -6.74% (inactive). For `CCCCC(CC)COC(=O)c1ccc(N(C)C)cc1` (stereo not given), the Potency was “inactive”. For `OC(CCl)CCl`, the Potency was “inactive”. For `COc1c(Cl)c(Cl)c(Cl)c(Cl)c1Cl`, the Potency was “inactive”. In the case of `Cc1ccc(C(=O)c2cc(O)c(O)c([N+](=O)[O-])c2)cc1`, the “activity change, negative = cytotoxicity” value is reported as -3.15% (inactive). In the case of `CCC(C)(O)CCCC(C)C` (stereo not given), the Potency is reported as “inactive”. For `O=C(/C=C/c1ccccc1)OCc1ccccc1`, the Potency was “inactive”. For `C[C@]12CC[C@H]3[C@@H](CCC4=CC(=O)CC[C@@]43C)[C@@H]1CC[C@@H]2C(=O)CO`, the Potency was “inactive”. For `Cn1cnc([N+](=O)[O-])c1Sc1ncnc2nc[nH]c12`, the “activity change, negative = cytotoxicity” value was -17.1% (inactive). For `NNc1ccc(C(=O)O)cc1`, the Potency was “inactive”. In the case of `CCCCNS(=O)(=O)c1ccccc1`, the “activity change, negative = cytotoxicity” value is reported as 18.7% (inactive). In the case of `CN(C)c1nc(N(C)C)nc(N(C)C)n1`, the Potency is reported as “inactive”. With `c1ccc2cc(Nc3ccc(Nc4ccc5ccccc5c4)cc3)ccc2c1` the Potency was “inactive”. With `CC(=O)CC/C=C(\C)CCC=C(C)C` the Potency was “inactive”. For `CC(C)CC(C)(O)C#CC(C)(O)CC(C)C` (stereo not given), the Potency was “inactive”. In the case of `CC(=O)c1ccccn1`, the Potency is reported as “inactive”. For `c1cc(-c2ccncc2)ccn1`, the Potency was “inactive”. With `C/C=C/C(=O)O` the Potency was “inactive”. For `O=[N+]([O-])c1ccc2c(c1)Cc1ccccc1-2`, the Potency was “inactive”. With `O=Cc1ccccc1O` the Potency was “inactive”. For `CNCCCC12CCC(c3ccccc31)c1ccccc12`, the Potency was 38.9 µM (active). In the case of `O=CCCCC=O`, the Potency is reported as “inactive”. In the case of `COC(C)COC(C)COC(C)CO` (stereo not given), the Potency is reported as “inactive”. In the case of `O=C1OC2(c3cc(Br)c(O)c(Br)c3Oc3c2cc(Br)c(O)c3Br)c2c(Cl)c(Cl)c(Cl)c(Cl)c21`, the “activity change, negative = cytotoxicity” value is reported as 0.746% (inactive). With `Cc1cc2nc3c(=O)[nH]c(=O)nc-3n(C[C@H](O)[C@H](O)[C@H](O)CO)c2cc1C` the Potency was “inactive”. For `Clc1nc(Cl)c(Cl)c(Cl)c1Cl`, the Potency was “inactive”. With `O=C1c2cccc(O)c2C(=O)c2c(O)cccc21` the “activity change, negative = cytotoxicity” value was 2.83% (inactive). For `CCCc1c(OCCCCc2nn[nH]n2)ccc(C(C)=O)c1O`, the Potency was “inactive”. In the case of `CN(C)CCN(Cc1cccs1)c1ccccn1`, the Potency is reported as “inactive”.
